Activity calls are given as the source filed them. Calls follow the shape of the dose curve; as a rule, active = well fitted activation curve with a large enough effect; inconclusive = small, poorly fitted or top-dose-only effect; inactive = flat fitted curve, though single readings scatter.

A short description of this test: Cellular Toxicity (caspase-3) SHSY5Y (AID 657). Conditions: SH-SY5Y caspase-3 activation, DMSO zero, 10 µM staurosporine = 100%; series mostly up to 91.7 µM. The source says:
NIH Chemical Genomics Center [NCGC]
NIH Molecular Libraries Screening Centers Network [MLSCN]
National Institutes of Environmental Health Sciences [NIEHS]
National Toxicology Program [NTP]
We have developed a 1536-well cell-based assay for quantitative high throughput screening (qHTS) against a number of cell lines to determine in vitro caspase 3/7 activity of small molecules. This particular assay uses the SH-SY5Y cell line which is derived from human neuroblastoma.
NCGC Assay Protocol Summary:
The Caspase-Glo 3/7 assay (Promega) is a homogeneous method to measure caspase-3 and caspase-7 activities in cultured cells. The quantitation of caspase 3/7 activity is based on the cleavage of a peptide-aminoluciferin substrate. After caspase cleaves the substrate the free aminoluciferin is liberated and serves as the substrate of luciferase, which generates the light. The luminescent signal is proportional to the amount of caspase 3/7 activity present.
Using the Caspase-Glo 3/7 assay, the amount of caspase 3/7 activity was measured in the SH-SY5Y cell line with complete culture medium following compound treatment for 16 hours. The assay was performed in opaque white 1536-well plates. In the screen, staurosporine and doxorubicin were used as positive controls. Library compounds were measured for their ability to cause the activation of caspase 3/7 in the cell line, as reflected by an increase in luminescence signal, in a concentration-dependent manner. Data were normalized to the controls for basal activity (DMSO only) and 100% stimulation (10 uM staurosporine). AC50 values were determined from concentration-response data modeled with the standard Hill equation.
qHTS protocol for caspase 3/7 assay in SH-SY5Y cells
[Step] [Parameter] [Value] [Description]
1. Reagent; 5 uL; 1500 SH-SY5Y cells/well
2. Time; 5 hr; 37 °C incubation
4. Controls; 23 nL; doxorubicin 7 pM to 100 uM & staurosporine 1.4 pM to 20 uM
5. Time; 16 hr; 37 °C incubation
6. Reagent; 5 uL; Caspase-Glo 3/7 reagent
7. Time; 1 hr; Room Temperature
8. Detection; Luminescence; Viewlux plate reader
Keywords: caspase 3/7, apoptosis, SH-SY5Y cell line, luminescence, NTPHTS, NTPHTS_NCGC, NIEHS, EPA, DSSTox, MLSMR, MLSCN, NIH Roadmap, qHTS, NCGC
With `C=C(C)C(=O)OCC(C)O` (stereo not given), the compound was classed as inactive. Under `CNC(=O)c1ccccc1` stands “inactive”; under `FC(F)(F)c1cccc(Cl)c1`, “inactive”; under `O=C(Cl)c1cccc([N+](=O)[O-])c1`, “inactive”. With `CC(CCl)OC(C)CCl` (stereo not given), the call was inactive. Turning to `CC(=O)CCc1ccccc1`, the compound was classed as inactive. Under `CC(C)(C)c1ccc(OCC2CO2)cc1` (stereo not given) stands “inactive”; under `O=P(O)(OCc1ccccc1)OCc1ccccc1`, “inactive”; under `O=C1OC(=O)c2c(Br)c(Br)c(Br)c(Br)c21`, “inactive”. Take `O=Cc1cccc(Br)c1`: the compound was classed as inactive. For `COCCOC(=O)c1ccccc1C(=O)OCCOC`, the call was inactive. The result for `NC(=O)NC(N)=O` reads “inactive”; that for `COc1ccccc1[N+](=O)[O-]`, “inactive”. As to `C1CCCC1`, the compound was called inactive. Take `Cc1cccc2cccnc12`: the compound was called inactive. Under `CC1CCC2CC1C2(C)C` (stereo not given) stands “inactive”; under `CCCOCC(C)OCC(C)O` (stereo not given), “inactive”; under `CC(C)(O)C(=O)O`, “inactive”. Under `CCOCCO` stands “inactive”. Regarding `OC(CCl)CCl`, the outcome was inactive. Regarding `CCOC(C)(C)C`, the compound was classed as inactive. As for `Cc1ccc(C#N)cc1`, the outcome was inactive. The result for `Cc1cccc2sc(N)nc12` reads “inactive”; that for `Cc1ccc2ccccc2c1[N+](=O)[O-]`, “inactive”. The result for `c1ccc2n[nH]nc2c1` reads “inactive”; that for `Nc1nc2ccccc2[nH]1`, “inactive”.

As to `[O-]/[N+](=N\O)c1ccccc1`, the outcome was inactive. For the compound `NCCCCCCN`, the outcome was inactive. Under `CC(C)=CCl` stands “inactive”. As to `Cc1ccc(C(=O)O)cc1`, the compound was called inactive. Under `CC(=O)Nc1ccccc1C` stands “inactive”; under `CCCCCCC(=O)O`, “inactive”; under `Cc1cc(C(=O)O)ccc1[N+](=O)[O-]`, “inactive”.

As to `Nc1cc(Cl)c([N+](=O)[O-])cc1O`, the compound was classed as inactive. The result for `Cc1ccc2c(c1[N+](=O)[O-])C(=O)c1ccccc1C2=O` reads “inactive”; that for `C=C(C)C(=O)OCCCCCCCCCC`, “inactive”; that for `O=CNc1ccccc1`, “inactive”. Consider `Oc1cccc(Nc2ccccc2)c1`, for which the outcome was inactive. The result for `O=Cc1ccc(Cl)cc1` reads “inactive”. Under `CCC(C)=O` stands “inactive”.
